From PubChem BioAssay (NCI)
Where “and” joins values, the source holds several entries; their conditions need not be identical. Equal entries are not always repeated. This is part of a sample that, as a whole, favours compounds with a hit. Of some 83,000 tested, about 20% had one in any assay.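 Cells were grown in 96-well plates and exposed to the test compound at a single concentration for 48 hours; results are reported as percent growth, with values below 10 considered active.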 Calls of active or inactive are those of the source.

Columns and labels:
Test in all cases: NCI-60 one-dose screen, 48 h (100 = growth as untreated, 0 = no growth, -100 = all killed)
[1] = test system: HCT-15 colon
[2] = test system: HT29 colon
[3] = test system: SNB-75 CNS
[4] = test system: U251 CNS
[5] = test system: PC-3 prostate
[6] = test system: SK-MEL-5 melanoma
[7] = test system: UACC-62 melanoma
[8] = test system: LOX IMVI melanoma
[9] = test system: SK-MEL-28 melanoma
[10] = test system: SK-MEL-2 melanoma
[11] = test system: EKVX NSCLC
[12] = test system: SN12C renal
[13] = test system: UO-31 renal
[14] = test system: TK-10 renal
[15] = test system: A498 renal
[16] = test system: CCRF-CEM leukemia
[17] = test system: MOLT-4 leukemia
[18] = test system: SNB-19 CNS; details: 10 µM unless noted
[19] = test system: ACHN renal; details: 10 µM unless noted
[20] = test system: CAKI-1 renal; details: 10 µM unless noted

Measured: growth

CC#C[C@]1(O)CC[C@H]2[C@@H]3CCC4=CC(=O)CCC4=C3[C@@H](c3ccc4c(c3)OCO4)C[C@@]21C
inactive: [1]; 10 µM 69.3% | [2]; 10 µM 102% | [3]; 10 µM 58.6% | [4]; 10 µM 76.1% | [5]; 10 µM 67.4% | [6]; 10 µM 83.6% | [7]; 10 µM 56.6% | [8]; 10 µM 83.7% | [9]; 10 µM 108% | [10]; 10 µM 71.1% | [11]; 10 µM 72.4% | [12]; 10 µM 91.2% | [13]; 10 µM 66.1% | [14]; 10 µM 69.9% | [15]; 10 µM 63% | [16]; 10 µM 89.9% | [17]; 10 µM 69.2%
active: [1]; 100 µM -13.9% | [2]; 100 µM -19.2% | [3]; 100 µM -6.95% | [4]; 100 µM -49.5% | [5]; 100 µM 0.372% | [6]; 100 µM -80.3% | [7]; 100 µM -50.1% | [8]; 100 µM -89.6% | [9]; 100 µM -52.3% | [10]; 100 µM -50.8% | [11]; 100 µM -10.7% | [12]; 100 µM -16.1% | [13]; 100 µM -42.4% | [14]; 100 µM -25.2% | [15]; 100 µM -59.7% | [16]; 100 µM -11.2% | [17]; 100 µM -7.79%

O=C1OC2(c3ccccc31)c1ccc(O)c(O)c1Oc1c2ccc(O)c1O
inactive: [1]; 10 µM unless noted 94.5% and 123% | [2]; 10 µM unless noted 102% and 116% | [3]; 10 µM unless noted 101% and 88.3% | [18] 110% and 108% | [4]; 10 µM unless noted 104% | [5]; 10 µM unless noted 81% and 89.2% | [6]; 10 µM unless noted 106% and 100% | [7]; 10 µM unless noted 108% and 102% | [8]; 10 µM unless noted 90.7% and 103% | [9]; 10 µM unless noted 112% and 117% | [10]; 10 µM unless noted 85.1% | [11]; 10 µM unless noted 105% and 128% | [12]; 10 µM unless noted 98.8% and 103% | [13]; 10 µM unless noted 90.2% and 87.8% | [14]; 10 µM unless noted 105% and 101% | [19] 101% and 113% | [20] 104% and 114% | [15]; 10 µM unless noted 114% and 97.9% | [16]; 10 µM unless noted 90.8% and 110% | [17]; 10 µM unless noted 95.4% and 121%

COc1ccccc1C(C)=O
inactive: [1]; 10 µM unless noted 108% and 95.7% | [2]; 10 µM unless noted 114% and 102% | [3]; 10 µM unless noted 105% and 85.1% | [18] 116% and 109% | [4]; 10 µM unless noted 107% and 106% | [5]; 10 µM unless noted 89.7% and 96.9% | [6]; 10 µM unless noted 105% and 110% | [7]; 10 µM unless noted 109% and 108% | [8]; 10 µM unless noted 103% and 60.6% | [9]; 10 µM unless noted 121% and 106% | [10]; 10 µM unless noted 109% | [11]; 10 µM unless noted 98% | [12]; 10 µM unless noted 118% and 108% | [13]; 10 µM unless noted 89.4% and 96.5% | [14]; 10 µM unless noted 118% and 99.4% | [19] 105% and 102% | [20] 99.5% and 112% | [15]; 10 µM unless noted 92% and 108% | [16]; 10 µM unless noted 102% | [17]; 10 µM unless noted 95.4% and 99.1%

Nc1nc2ncc(CNc3ccc(C(=O)N[C@@H](CCc4nn[nH]n4)C(=O)O)cc3)nc2c(=O)[nH]1
inactive: [1]; 10 µM unless noted 104% and 103% | [2]; 10 µM unless noted 104% and 92.3% | [3]; 10 µM unless noted 87.4% and 97.4% | [18] 107% and 95.6% | [4]; 10 µM unless noted 99.8% and 91.4% | [5]; 10 µM unless noted 101% and 85.3% | [6]; 10 µM unless noted 101% and 96.7% | [7]; 10 µM unless noted 97.3% and 94.5% | [8]; 10 µM unless noted 99.5% and 98.7% | [9]; 10 µM unless noted 97.5% and 110% | [10]; 10 µM unless noted 105% and 104% | [11]; 10 µM unless noted 96.1% and 106% | [12]; 10 µM unless noted 109% and 98.2% | [13]; 10 µM unless noted 89.7% and 89.8% | [14]; 10 µM unless noted 111% and 109% | [19] 92.2% and 104% | [20] 93% and 101% | [15]; 10 µM unless noted 105% and 92.2% | [16]; 10 µM unless noted 108% and 94.5% | [17]; 10 µM unless noted 95.6%
